Targets with a hit are over-represented here; the source holds about 6,500 in all. About 2% of all pairs of compound and target were hits.
Compound: COC(=O)C#Cc1ccccc1 [methyl 3-phenylpropiolate]
Test: log2 ratio of iodoacetamide-alkyne labeling of the cysteine site, DMSO over compound (competition); higher = stronger covalent engagement of the cysteine by the compound, active = 1 or more
Details: 500 µM; treatment time 1 h; system: HEK293T cell lysate
In short: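 Three replicates, each with duplicate channels, were prepared from HEK293T lysate (2 mg/mL) treated with vehicle or electrophile at 500 µM for 1 h at ambient temperature. Iodoacetamide alkyne was then applied for 1 h, and samples were clicked to sCIP-TMT reagents, pooled, trypsin-digested overnight at 37 °C, enriched on streptavidin, acid-eluted and analysed on Orbitrap Eclipse LC-MS/MS with FAIMS, with FragPipe quantification. The log2 competition ratio per cysteine is the mean control-channel divided by the mean compound-channel reporter intensity. Cysteines quantified in only one replicate were left out.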

Sequence of UniProt P35613 (P35613 whole entry): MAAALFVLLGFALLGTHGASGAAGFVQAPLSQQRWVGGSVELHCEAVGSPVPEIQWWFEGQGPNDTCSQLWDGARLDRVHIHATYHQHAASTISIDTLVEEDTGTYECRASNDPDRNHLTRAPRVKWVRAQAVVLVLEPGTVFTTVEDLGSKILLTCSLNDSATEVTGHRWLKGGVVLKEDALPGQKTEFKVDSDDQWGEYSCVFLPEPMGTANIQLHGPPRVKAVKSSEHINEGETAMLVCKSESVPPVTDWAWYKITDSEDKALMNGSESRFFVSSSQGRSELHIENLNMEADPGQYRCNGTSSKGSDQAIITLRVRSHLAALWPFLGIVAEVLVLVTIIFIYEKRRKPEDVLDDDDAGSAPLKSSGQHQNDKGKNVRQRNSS
Sequence of UniProt P41252 (P41252 whole entry, looked up): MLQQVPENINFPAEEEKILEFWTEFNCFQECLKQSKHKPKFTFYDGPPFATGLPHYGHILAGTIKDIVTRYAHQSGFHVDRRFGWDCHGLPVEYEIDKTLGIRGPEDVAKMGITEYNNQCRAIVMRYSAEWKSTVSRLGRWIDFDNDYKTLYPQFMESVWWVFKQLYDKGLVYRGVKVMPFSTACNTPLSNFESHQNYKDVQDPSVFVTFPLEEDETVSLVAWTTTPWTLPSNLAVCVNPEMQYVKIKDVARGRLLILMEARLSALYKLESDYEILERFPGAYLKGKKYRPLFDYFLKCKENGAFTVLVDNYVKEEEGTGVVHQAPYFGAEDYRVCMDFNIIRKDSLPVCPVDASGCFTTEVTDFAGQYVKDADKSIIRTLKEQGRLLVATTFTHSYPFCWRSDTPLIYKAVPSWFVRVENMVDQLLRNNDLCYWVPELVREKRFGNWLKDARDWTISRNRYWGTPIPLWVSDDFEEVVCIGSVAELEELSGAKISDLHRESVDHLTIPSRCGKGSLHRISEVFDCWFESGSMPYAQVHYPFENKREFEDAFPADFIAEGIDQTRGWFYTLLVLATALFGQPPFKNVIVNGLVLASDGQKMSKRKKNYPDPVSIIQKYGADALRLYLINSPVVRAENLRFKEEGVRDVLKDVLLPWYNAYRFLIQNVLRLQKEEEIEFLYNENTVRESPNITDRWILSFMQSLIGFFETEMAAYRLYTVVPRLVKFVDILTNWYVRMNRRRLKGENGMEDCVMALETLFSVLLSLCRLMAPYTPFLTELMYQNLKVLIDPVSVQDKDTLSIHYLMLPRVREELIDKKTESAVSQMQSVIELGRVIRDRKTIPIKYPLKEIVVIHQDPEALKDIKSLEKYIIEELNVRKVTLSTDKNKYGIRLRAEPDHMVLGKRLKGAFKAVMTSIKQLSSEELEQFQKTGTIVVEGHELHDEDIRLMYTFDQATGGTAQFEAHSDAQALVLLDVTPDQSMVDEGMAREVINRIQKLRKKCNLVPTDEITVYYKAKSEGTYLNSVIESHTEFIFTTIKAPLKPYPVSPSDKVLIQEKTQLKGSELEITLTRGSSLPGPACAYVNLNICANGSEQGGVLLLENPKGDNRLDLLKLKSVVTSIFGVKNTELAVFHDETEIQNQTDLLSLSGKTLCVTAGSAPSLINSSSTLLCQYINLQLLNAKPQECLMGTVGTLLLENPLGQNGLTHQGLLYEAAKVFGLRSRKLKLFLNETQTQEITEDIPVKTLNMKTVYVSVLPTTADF
Sequence of UniProt P02545 (P02545 whole entry, looked up): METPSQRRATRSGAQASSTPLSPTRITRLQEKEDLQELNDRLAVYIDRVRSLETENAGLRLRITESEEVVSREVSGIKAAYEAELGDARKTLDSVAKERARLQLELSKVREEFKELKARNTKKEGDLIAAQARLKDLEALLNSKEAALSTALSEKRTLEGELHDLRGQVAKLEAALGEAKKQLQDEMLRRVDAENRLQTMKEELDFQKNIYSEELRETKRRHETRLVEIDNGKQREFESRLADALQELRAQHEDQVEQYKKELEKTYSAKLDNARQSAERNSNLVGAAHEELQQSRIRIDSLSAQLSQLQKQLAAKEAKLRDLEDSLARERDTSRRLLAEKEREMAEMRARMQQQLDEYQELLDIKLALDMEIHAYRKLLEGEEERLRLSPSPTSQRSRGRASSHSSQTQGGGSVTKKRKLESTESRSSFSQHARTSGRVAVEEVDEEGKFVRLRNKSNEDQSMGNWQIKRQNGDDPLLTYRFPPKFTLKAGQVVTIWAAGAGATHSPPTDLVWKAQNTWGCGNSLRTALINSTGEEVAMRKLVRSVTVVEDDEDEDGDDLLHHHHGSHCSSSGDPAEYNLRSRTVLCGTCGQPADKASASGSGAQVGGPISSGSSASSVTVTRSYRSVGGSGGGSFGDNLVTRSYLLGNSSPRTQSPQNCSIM
Sequence of UniProt P20810 (P20810 whole entry, looked up): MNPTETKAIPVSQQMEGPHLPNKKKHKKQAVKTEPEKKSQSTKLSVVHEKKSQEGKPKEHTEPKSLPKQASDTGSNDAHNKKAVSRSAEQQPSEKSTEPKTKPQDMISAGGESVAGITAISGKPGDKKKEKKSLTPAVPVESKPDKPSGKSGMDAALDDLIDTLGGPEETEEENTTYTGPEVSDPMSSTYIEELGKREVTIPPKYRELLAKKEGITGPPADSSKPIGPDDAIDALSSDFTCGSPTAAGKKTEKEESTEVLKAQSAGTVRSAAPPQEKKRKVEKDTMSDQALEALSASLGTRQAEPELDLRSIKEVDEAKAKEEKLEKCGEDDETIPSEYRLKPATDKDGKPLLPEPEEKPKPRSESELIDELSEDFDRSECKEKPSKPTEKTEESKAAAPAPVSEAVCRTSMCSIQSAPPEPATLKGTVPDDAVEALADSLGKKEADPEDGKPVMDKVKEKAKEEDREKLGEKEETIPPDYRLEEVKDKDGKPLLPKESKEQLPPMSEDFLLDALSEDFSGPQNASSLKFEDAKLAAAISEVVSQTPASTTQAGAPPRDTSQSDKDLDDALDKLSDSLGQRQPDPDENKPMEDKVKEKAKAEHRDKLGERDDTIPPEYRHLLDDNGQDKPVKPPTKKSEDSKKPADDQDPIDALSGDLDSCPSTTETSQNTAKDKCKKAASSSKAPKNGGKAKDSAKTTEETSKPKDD
Sequence of UniProt P09960 (P09960 whole entry, looked up): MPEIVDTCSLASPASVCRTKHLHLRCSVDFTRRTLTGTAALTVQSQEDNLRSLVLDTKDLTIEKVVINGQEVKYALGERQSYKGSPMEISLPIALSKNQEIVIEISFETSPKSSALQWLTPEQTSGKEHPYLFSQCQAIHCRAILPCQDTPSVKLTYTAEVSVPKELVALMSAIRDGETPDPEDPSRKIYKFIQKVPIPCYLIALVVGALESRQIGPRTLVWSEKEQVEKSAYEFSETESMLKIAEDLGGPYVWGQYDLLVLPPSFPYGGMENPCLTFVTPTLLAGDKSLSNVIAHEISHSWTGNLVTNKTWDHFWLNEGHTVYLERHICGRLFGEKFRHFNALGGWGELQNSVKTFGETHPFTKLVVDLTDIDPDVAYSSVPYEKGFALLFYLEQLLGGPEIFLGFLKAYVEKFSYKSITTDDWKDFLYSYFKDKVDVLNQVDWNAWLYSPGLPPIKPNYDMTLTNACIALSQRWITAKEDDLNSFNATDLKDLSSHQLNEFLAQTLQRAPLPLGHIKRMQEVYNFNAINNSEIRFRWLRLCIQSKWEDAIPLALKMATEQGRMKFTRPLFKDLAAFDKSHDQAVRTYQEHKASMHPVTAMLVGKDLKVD
Sequence of UniProt P09874 (P09874 whole entry, looked up): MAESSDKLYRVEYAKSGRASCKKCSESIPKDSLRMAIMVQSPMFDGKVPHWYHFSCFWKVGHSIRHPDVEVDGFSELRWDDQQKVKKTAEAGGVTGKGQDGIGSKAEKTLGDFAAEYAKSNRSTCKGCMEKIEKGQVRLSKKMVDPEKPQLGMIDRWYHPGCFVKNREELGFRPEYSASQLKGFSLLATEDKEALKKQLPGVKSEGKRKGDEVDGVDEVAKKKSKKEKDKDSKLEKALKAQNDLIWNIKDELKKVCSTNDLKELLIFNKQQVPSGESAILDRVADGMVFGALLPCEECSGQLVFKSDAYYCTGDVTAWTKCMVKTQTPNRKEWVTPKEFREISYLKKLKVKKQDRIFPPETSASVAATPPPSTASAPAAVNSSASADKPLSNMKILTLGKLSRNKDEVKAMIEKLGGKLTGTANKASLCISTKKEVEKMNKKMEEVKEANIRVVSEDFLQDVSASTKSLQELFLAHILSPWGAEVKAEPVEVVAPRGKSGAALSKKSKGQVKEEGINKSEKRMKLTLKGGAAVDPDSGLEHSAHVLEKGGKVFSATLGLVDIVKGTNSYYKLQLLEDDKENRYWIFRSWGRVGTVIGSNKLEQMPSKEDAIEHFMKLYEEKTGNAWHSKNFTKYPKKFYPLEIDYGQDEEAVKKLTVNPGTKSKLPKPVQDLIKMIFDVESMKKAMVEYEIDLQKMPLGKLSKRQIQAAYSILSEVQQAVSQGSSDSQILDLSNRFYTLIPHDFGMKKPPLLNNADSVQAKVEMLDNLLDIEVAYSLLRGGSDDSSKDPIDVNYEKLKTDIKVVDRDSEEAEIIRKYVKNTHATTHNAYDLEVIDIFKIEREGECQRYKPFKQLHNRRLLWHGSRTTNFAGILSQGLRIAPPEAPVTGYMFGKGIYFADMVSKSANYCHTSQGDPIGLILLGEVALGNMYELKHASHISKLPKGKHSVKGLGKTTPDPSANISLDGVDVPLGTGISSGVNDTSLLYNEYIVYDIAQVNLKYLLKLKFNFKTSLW
Sequence of UniProt P50213 (P50213 whole entry, looked up): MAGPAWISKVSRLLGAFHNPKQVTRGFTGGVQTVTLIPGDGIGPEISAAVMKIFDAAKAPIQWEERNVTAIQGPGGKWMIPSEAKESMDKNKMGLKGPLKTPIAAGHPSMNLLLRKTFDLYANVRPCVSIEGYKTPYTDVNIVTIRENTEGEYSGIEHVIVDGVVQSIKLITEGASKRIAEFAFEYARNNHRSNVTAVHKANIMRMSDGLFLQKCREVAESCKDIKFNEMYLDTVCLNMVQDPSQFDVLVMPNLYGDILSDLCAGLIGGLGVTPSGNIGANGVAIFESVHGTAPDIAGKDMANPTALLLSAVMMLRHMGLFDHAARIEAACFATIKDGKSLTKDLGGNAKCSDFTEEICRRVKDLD

log2 ratio of iodoacetamide-alkyne labeling, active:
TMPO C570 (UniProt P42166) 1.16
VDAC2 C210 (UniProt P45880) 1.39

log2 ratio of iodoacetamide-alkyne labeling, inactive:
MSH6 C1337 (UniProt P52701) 0.14
PTPN2 C330 (UniProt P17706) 0.608
PFN1 C17 (UniProt P07737) -0.417
CAST C413 (UniProt P20810) 0.756
BSG C242 (UniProt P35613) 0.215
PYGB C326 (UniProt P11216) 0.332
GALK1 C170 (UniProt P51570) 0.0992
IDH3A C331 (UniProt P50213) 0.257
IARS C433 (UniProt P41252) -0.0103
PARP1 C128 (UniProt P09874) 0.229
LMNB1 C198 (UniProt P20700) 0.109
PCYT1A C73 (UniProt P49585) 0.921
HNRNPM C114 (UniProt P52272) -0.0182
LMNA C570 (UniProt P02545) 0.553
EEF2 C567 (UniProt P13639) 0.0358
LTA4H C8 (UniProt P09960) 0.273
LRPPRC C863 (UniProt P42704) -0.00586
RPL3 C253 (UniProt P39023) 0.582
FASN C1118 (UniProt P49327) 0.203
TCP1 C218 (UniProt P17987) 0.0267

Reference: the supplement of paper PMC11006884
